“And” between values parts separate entries of the source, which are not always exact repeats. Identical values can stand only once. Results filed as inconclusive are left out. A structure can be active in one record and inactive in another. The source made the active and inactive calls. Unless noted, the call rests on the fitted dose curve; in most records, active means well fitted curve in the direction sought with a large enough effect in the repeat runs; inconclusive means weak or mixed curves; inactive means no such curve, though single readings can be large; an effect the other way counts as inactive or inconclusive.

The nature of test [1]: qHTS assay for small molecule agonists of the p53 signaling pathway (AID 651631; calls by dose curve; further: nearly all actives have a fitted effect of over 15% in size; further: potency means the concentration at half of the fitted maximal effect). Summed up:
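Quantitative high-throughput format: 4,000 p53RE-bla HCT-116 cells/well, 5 h pre-incubation, 16 h compound exposure at 37 °C, 2 h room-temperature substrate step, fluorescence intensity measured.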
Background: qHTS replaces the single test concentration by a dilution series.

Test [2] can be described thus: qHTS assay for small molecules that induce genotoxicity in human embryonic kidney cells expressing luciferase-tagged ATAD5 (AID 651632). Further: nearly all actives have a fitted effect of over 15% in size. Further: potency means the concentration at half of the fitted maximal effect. Summed up:
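ATAD5-luc HEK293T, 2,000 cells/well; cpd or DMSO pin-transferred; 16 hr, 37C/5% CO2; Amplite 30 min RT; luminescence.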

Test [3] in a line: qHTS assay for small molecule agonists of the p53 signaling pathway - cell viability (AID 651633; calls by dose curve; further: nearly all actives have a fitted effect of over 30% in size; further: potency means the concentration at half of the fitted maximal effect). Summed up:
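p53RE-bla cells, seeded at 4,000 per well and rested 5 h at 37 C/5% CO2, received compounds in DMSO for 16 h at 37 C. CellTiter-Glo was then added, and luminescence was read after 30 min at room temperature to gauge cytotoxicity.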

Test [4] can be described thus: qHTS assay for small molecules that induce genotoxicity in human embryonic kidney cells expressing luciferase-tagged ATAD5 - cell viability (AID 651634; calls by dose curve; further: nearly all actives have a fitted effect of over 25% in size; further: potency means the concentration at half of the fitted maximal effect). In a few lines: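 Fluorescence from CellTiter-Fluor, reporting protease activity within live cells, served as the viability read-out. HEK293T cells carrying luciferase-tagged ATAD5 had been treated with compound for 15.5 hr at 37C.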

A short description of test [5]: qHTS assay for small molecule disruptors of the mitochondrial membrane potential - cell viability (AID 720634; calls by dose curve; further: nearly all actives have a fitted effect of over 20% in size; further: potency means the concentration at half of the fitted maximal effect). Summed up:
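Cells: HepG2, 2,000/well, attached overnight. Compound 1 hr, 37 C/5% CO2. +m-MPI dye, +CellTiter-Glo 30 min RT. Readout: luminescence (ATP).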

The nature of test [6]: qHTS assay for small molecule disruptors of the mitochondrial membrane potential (AID 720635). Further: potency means the concentration at half of the fitted maximal effect. In a few lines: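 HepG2 cells (2,000/well) attached overnight at 37C, then took compound for 1 hr at 37C, 5% CO2. Mito-MPS dye was added for 30 min; fluorescence was read at 490/535 nm (monomers) and 540/590 nm (aggregates).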
Test [7] can be described thus: qHTS assay to test for compound auto fluorescence at 590 nm (red) in HepG2 cells (AID 720674). Summed up:
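Intrinsic compound fluorescence in the red window (Ex/Em 540/590 nm) is measured in attached HepG2 cells exposed for 1 hr, DMSO vehicle as baseline, benchmarked to Rose Bengal sodium.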

Test [8] is described as follows: qHTS assay to test for compound auto fluorescence at 535 nm (green) in HepG2 cells (AID 720675).
The nature of test [9]: qHTS assay to test for compound auto fluorescence at 460 nm (blue) in HEK293 cells (AID 720678). Further: potency means the concentration at half of the fitted maximal effect. In a few lines:
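Blue-channel (Ex/Em 405/460 nm) intensity measured in HEK293 cultures after overnight compound exposure at 37C; signal expressed relative to triamterene. Cells plated 2,000 per well in 10% dialyzed FBS medium and allowed 4-5 hr to attach.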

Test [10] can be described thus: qHTS assay to test for compound auto fluorescence at 590 nm (red) in HEK293 cells (AID 720679). In a few lines:
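Red-channel autofluorescence (Ex/Em 540/590 nm; Rose Bengal sodium reference) was measured after overnight 37C, 5% CO2 exposure of attached HEK293 cells, 2,000 per well in medium with 10% dialyzed FBS.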
On the % scale 0 is the no-effect control and ±100 the full control effect; tags describe the fitted curve by direction and shape or compound fluorescence and quenching.

As for `Clc1ccc2nsnc2c1NC1=NCCN1`, the Potency result in test [1], in [2], in [3], in test [4], in test [5] and in test [6] was “inactive” in each case. In addition, the Potency entry in test [7], in test [8], in test [9] and in [10] was “inactive” in each case.

On to `O=C(Nc1ccc(Oc2ccc(Cl)cc2)c(Cl)c1)c1cc(I)cc(I)c1O`, for which the Potency was 10.6 µM (active) in [1] and 4.22 µM (active) in test [3]. The Potency result in test [2], in test [5], in test [7], in [8], in test [9] and in [10] was “inactive” each time.

Consider `CC(C)(C)c1ccc(C(=O)O)cc1`, for which the Potency entry in [1], in [2], in test [3], in test [4], in [7] and in [8] was “inactive” in each case. Further, the Potency result in test [9] and in test [10] was “inactive” throughout.

For the compound `N=C1C=CC(=C(c2ccc(N)cc2)c2ccc(N)cc2)C=C1`, the figures for the Potency in test [1] and in test [4] were 68.6 µM (active) and 24.3 µM (active), respectively. In addition, the Potency result in test [2], in test [7], in [8], in test [9] and in test [10] was “inactive” throughout.

As to `CC[C@@]1(O)C(=O)OCc2c1cc1n(c2=O)Cc2cc3c(CN(C)C)c(O)ccc3nc2-1`, the Potency in [1] is 0.237 µM (active); in [3], 8.41 µM (active); in test [9], 17.8 µM [fluorescent] (active). Moreover, the Potency result in test [2], in test [5], in test [7], in test [8] and in [10] was “inactive” each time.

For the compound `CCOc1ccc2nc3cc(N)ccc3c(N)c2c1`, the Potency in [1] was 11.9 µM (active). Moreover, the Potency result in [2], in test [4], in test [5], in [7], in test [8] and in [10] was “inactive” each time.

As for `CCCCN1C(=O)[C@@H]([C@H](O)C2CCCCC2)NC(=O)C12CCN(Cc1ccc(Oc3ccc(C(=O)O)cc3)cc1)CC2`, the Potency in test [1] is 54.5 µM (active). For the same compound, the Potency entry in [2], in [3], in [5], in test [7], in test [8] and in [9] was “inactive” each time. The Potency entry in [10] is “inactive”.

With `Cc1nc(-c2ccc3c(c2)CCN(CCC2CCC(NC(=O)/C=C/c4ccc(F)cc4)CC2)CC3)no1` (stereo not given), the Potency was 27.4 µM (active) in test [1] and 19.4 µM (active) in test [2]. Moreover, the Potency entry in test [3], in [5], in test [6], in test [7], in [8] and in [9] was “inactive” each time. In addition, the Potency result in [10] was “inactive”.

As for `CSc1cnc(C)cn1`, the Potency entry in test [1], in [2], in test [3], in test [5], in test [6] and in test [7] was “inactive” throughout. Moreover, the Potency result in [8], in [9] and in test [10] was “inactive” throughout.

Regarding `O=[N+]([O-])c1ccccc1Nc1ccccc1`, the Potency entry in test [1], in test [2], in test [3], in test [5], in test [7] and in test [8] was “inactive” throughout. Also, the Potency entry in [9] and in test [10] was “inactive” in each case.

Regarding `O=C1Cc2cc(CCN3CCN(c4nsc5ccccc45)CC3)c(Cl)cc2N1`, the Potency entry in test [1], in test [2], in test [5], in [6], in [7] and in [8] was “inactive” in each case. The Potency result in test [9] and in test [10] was “inactive” each time. Further, the Potency entry in test [3] was “inactive and 23.7 µM (active)”.

Consider `N=C1N=C(N)c2cc3ccccc3cc21`, for which the Potency in [1] was 9.69 µM (active); in [2], 19.3 µM (active); in test [3], 12.2 µM (active); in [9], 35.5 µM [fluorescent] (active). Besides, the Potency result in test [5], in test [7], in [8] and in [10] was “inactive” throughout.

Turning to `Cc1cc2c(cc1C(F)(F)F)N(C(=O)Nc1ccc(Oc3cccnc3C)nc1)CC2`, the Potency result in [1], in [2], in test [3], in [7], in test [8] and in test [9] was “inactive” throughout. Besides, the Potency entry in test [10] is “inactive”.

Regarding `N=C1N=C(N)c2ccccc21`, the Potency in test [1] is 24.3 µM (active); in test [2], 21.7 µM (active); in test [3], 21.7 µM (active). In addition, the Potency result in test [5], in test [7], in test [8], in test [9] and in test [10] was “inactive” each time.

For the compound `COc1cccc2c1C(=O)c1c(O)c3c(c(O)c1C2=O)C[C@@](O)(C(=O)CO)C[C@@H]3O[C@H]1C[C@H](N)[C@H](O[C@@H]2CCCCO2)[C@H](C)O1`, the Potency in test [1] is 1.88 µM (active); in test [2], 2.37 µM (active); in [3] it was 8.41 µM (active); in test [6], 0.699 µM (active). For the same compound, the Potency result in test [5] and in [9] was “inactive” in each case.

With `CC(C)(C)C(=O)OCOC(=O)[C@@H]1N2C(=O)[C@@H](NC(=O)[C@H](N)c3ccccc3)[C@H]2SC1(C)C`, the Potency result in [1], in test [2], in [3], in test [5] and in test [6] was “inactive” in each case. Further, the fluorescence, relative to Rose Bengal in [7] is 0.612% [at 18.6 µM] (inactive). In addition, the fluorescence, % of fluorescein control in test [8] was -0.113% [at 18.6 µM] (inactive). Also, the fluorescence, % of triamterene in test [9] is 0.0033% [at 18.6 µM] (inactive). The fluorescence, % of fluorescent control in test [10] is 0.201% [at 18.6 µM] (inactive).

As to `C/C=C(\C)C(=O)OCc1ccccc1`, the Potency result in test [1], in test [2], in test [3], in [5], in [7] and in test [8] was “inactive” in each case. Further, the Potency result in [9] and in test [10] was “inactive” each time.

`Nc1c2ccccc2nc2ccccc12`: the Potency is 3.35 µM (active) and 1.91 µM (active) in test [1]; 11.2 µM [fluorescent] (active) and 31.6 µM [fluorescent] (active) in test [9]. Moreover, the Potency result in test [2], in test [3], in [5], in test [7], in test [8] and in [10] was “inactive” throughout.

Regarding `O=c1c(-c2ccccc2)c1-c1ccccc1`, the values for the Potency in [1], in test [3] and in test [6] were 18.8 µM (active), 13.3 µM (active) and 23.7 µM (active), respectively. Besides, the Potency result in test [2], in test [5], in test [7], in test [8], in test [9] and in [10] was “inactive” each time.

With `Oc1c(Cl)cc(Cl)c2cccnc12`, the Potency is 2.37 µM (active) in test [1], 13.3 µM (active) in test [2] and 2.98 µM (active) in [3]. Moreover, the Potency entry in test [5], in test [7], in test [8], in test [9] and in [10] was “inactive” each time.

For `NC(=O)N1C(=O)C(C(=O)c2cc(Cl)cs2)c2cc(F)c(Cl)cc21` (stereo not given), the Potency is 2.17 µM (active) in test [1], 1.37 µM (active) in test [3] and 0.217 µM (active) in [5]. The Potency result in [2], in test [7], in test [8], in test [9] and in [10] was “inactive” throughout.

(Values after PubChem BioAssay (Tox21).)
